In the library only some 11% were active in any assay of this set; here they are far more common.
FLuc inh – Firefly luciferase inhibition profiling of diverse chemical library using quantitative high-throughput screening. Luciferin 4-monooxygenase (Photinus pyralis), P08659. purified P. pyralis luciferase, luminescence, biochemical. Potency, µM (doses to about 115 µM), most hits filed as inhibitors. 2.5% of 76,000 active; also: nearly all actives have a fitted effect of over 65% in size
Target sequence (P08659 whole entry, looked up): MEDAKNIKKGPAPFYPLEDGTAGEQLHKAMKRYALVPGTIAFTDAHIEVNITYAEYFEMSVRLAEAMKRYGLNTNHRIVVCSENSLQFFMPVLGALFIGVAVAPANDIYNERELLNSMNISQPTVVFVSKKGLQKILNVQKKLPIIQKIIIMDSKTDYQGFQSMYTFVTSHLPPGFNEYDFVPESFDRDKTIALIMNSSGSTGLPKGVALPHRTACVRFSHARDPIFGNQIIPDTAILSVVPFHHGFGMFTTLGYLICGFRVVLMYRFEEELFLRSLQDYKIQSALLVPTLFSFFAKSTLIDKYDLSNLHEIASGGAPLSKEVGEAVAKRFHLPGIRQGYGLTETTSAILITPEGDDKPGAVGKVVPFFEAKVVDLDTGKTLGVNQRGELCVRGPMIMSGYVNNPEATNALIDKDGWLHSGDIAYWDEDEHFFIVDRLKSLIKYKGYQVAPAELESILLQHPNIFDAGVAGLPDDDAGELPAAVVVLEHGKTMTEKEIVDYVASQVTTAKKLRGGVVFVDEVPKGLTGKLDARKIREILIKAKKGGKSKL
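Purified 10nM P. pyralis luciferase with 10uM D-luciferin and 10uM ATP in 50mM Tris acetate pH 7.5, 10mM Mg acetate, 0.01% Tween-20, 0.05% BSA. qHTS titration; luminescence read by CCD imager.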
HEK293 tox – Cytotoxic Profiling in HEK 293 Cell Line of Diverse Libraries Using Quantitative High-Throughput Screening. AID 1345083, 2018. 6.6% of 94,000 active. HEK 293 viability, ATP luminescence (CellTiter-Glo), 48-72 h. Potency, µM (titrated, usually from 115 µM), inactives show top-dose activity change, negative = cytotoxicity, most hits filed as inhibitors; also: nearly all actives have a fitted effect of over 60% in size
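Pintool-delivered compounds were incubated with HEK 293 cells (250 cells/well) at 37 degree Celsius for 48 or 72 hr. ATP-dependent luminescence (CellTiter-Glo) then reported remaining viable cells.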
hNpr1 antagonist – Natriuretic polypeptide receptor (hNpr1) antagonism - Primary qHTS; Potency, µM (series often up to 46.3 µM), for the others: at the highest dose activity change, negative = inhibition, most hits filed as inhibitors; 1.6% of 76,000 active; HEK293 hNpr1 GloSensor cGMP, ANP-stimulated luminescence; calls by dose curve; also: nearly all actives have a fitted effect of over 60% in size
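HEK293 cells stably expressing human Npr1 and cGMP GloSensor pGS-40F, loaded 2 h with 2% GloSensor reagent, given compound 30 min at room temperature. Luminescence read before and 20 min after 0.1 nM hNppA.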
3T3 cytotox – Cytotoxic Profiling in NIH 3T3 Cell Line of Diverse Libraries Using Quantitative High-Throughput Screening; NIH 3T3 viability, CellTiter-Glo ATP luminescence, 48-72 h; Potency, µM (series often up to 96.7 µM), without a hit: top-dose activity change, negative = cytotoxicity, most hits filed as inhibitors; 4.3% of 94,000 active; AID 1345082, 2018; also: nearly all actives have a fitted effect of over 55% in size
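Cytotoxicity is measured as loss of cellular ATP: NIH 3T3 cells (400/well) are exposed to compound for 48 or 72 hr at 37 °C, then CellTiter-Glo luminescence is imaged after 10 min at room temperature.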
* hit, by the source's call; i = inactive; ? = inconclusive; · = not tested or not shown; [ ] = another dose, or the depositor's remark. Unless noted, calls follow the shape of the dose curve; as a rule, active = well fitted curve in the direction sought with a large enough effect; inconclusive = small, poorly fitted or top-dose-only effect, or another doubt; inactive = no such curve, though single readings can be large; an effect the other way counts as inactive or inconclusive. % is scaled to controls: 0 for no effect and ±100 for the full control effect; potency is read from the fitted curve at half-maximal effect.

SMILES | FLuc inh | HEK293 tox | hNpr1 antagonist | 3T3 cytotox
O=C(C1CCC1)N1CCNc2cnc(Nc3ccccc3)nc2C1 | i | ? | -29.2%[70.6 µM] | ?
COc1ccccc1-c1n[nH]c2c1CC(=O)N(Cc1ccccc1)C2 | i | ? | -9.3%[70.6 µM] | ?
Cc1nc2cccnc2n1CC1CCCN(S(=O)(=O)c2ccc(C(F)(F)F)cc2)C1 (stereo unspecified) | i | ? | -23.2% | -19.6%
COc1cccc(CN2CCCC3(Cc4ccccc4CNC3=O)C2)n1 (stereo unspecified) | · | -24.1% | · | ?
O=C(c1ccc2nnc(-c3cc(C(F)(F)F)cc(C(F)(F)F)c3)n2c1)N1CCOCC1 | · | -4.6% | · | -25.3%
Cc1cccc(-c2cccc(CN3CCCC(C(=O)N4CCN(C)CC4)C3)c2)c1 (stereo unspecified) | · | 25.1µM* | · | ?
Cc1ccccc1C(=O)NC1CCCN(Cc2ccc(-c3cncnc3)cc2)C1 (stereo unspecified) | · | ? | · | -19.6%
O=C(C1CC1)N1CCC(C(=O)N2CCC(N3Cc4cccn4C3=O)CC2)CC1 | · | -5.8% | · | -17.2%
CCN(CC)C(=O)c1csc(-c2cccc(OC(C)C)c2)n1 | i | 39.8µM* | ? | ?
O=[S+]([O-])(NC1CCN(Cc2cccc(-c3ccc(F)c(F)c3)c2)CC1)c1ccccc1 | · | 28.2µM* | · | 20µM*
COc1cccc(CN2C(=O)OC3(CCN(C(C)=O)CC3)C2(C)c2cccnc2)c1 (stereo unspecified) | i | -0.5%[172 µM] | 2.2%[70.6 µM] | 89.1µM*
CC(C)NC(=O)N1CCN(Cc2ccccc2-c2cccnc2)CC1 | · | -15.3% | · | -13.7%
COc1ccc(-c2cc(N3CCC(NC(=O)c4cc(C)ccc4C)C3)n[nH]2)cc1 (stereo unspecified) | i | ? | -11.2% | ?
FC(F)(F)c1cccc(-c2cc(-c3ccncc3)c3cncn3c2)c1 | i | ? | -19.2%[70.6 µM] | 35.5µM*
COc1ccc(Nc2cc(-c3cccs3)nc3c(C)noc23)cc1OC | i | 63.1µM* | -20.6%[70.6 µM] | 44.7µM*
CNC(=O)c1cc(C2CC2)nc2c1c(C1CCN([S+](C)(=O)[O-])C1)nn2C (stereo unspecified) | · | 3.7% | · | -13.7%
Cc1cc(C)cc(NC(=O)Cn2c(-c3ccccc3)nc(C)c(CCO)c2=O)c1 | i | 31.6µM* | -11.3% | ?
COc1ccc(CNC(=O)CC[C@@H]2CNC(=O)[C@@H]3C[C@H](NCc4ccccc4)CN23)cc1 | i | i | 2.9% | i
COc1ccccc1-c1ccc(C(=O)N2CCC(NC(=O)Nc3ccccc3)CC2)cc1 | · | 39.8µM* | · | ?
